Results published in PubChem BioAssay AID1159580 (chemical genetic matrix, 2015).
“And” between values parts separate entries of the source, which are not always exact repeats. Equal entries are not always repeated. In all, about 5,500 compounds went through this assay and about 2,000 (36%) were called active. About 18% were inconclusive and are not listed. Rule as the data show it: active = normalized growth mostly below about 0.91 (no sharp cut-off); inconclusive = no clear call, values can overlap the other calls; inactive = mostly above about 0.92. The list shows a part of the results.

Experiment: chemical genetic growth profiling, strain panel (AID 1159580);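 also: tested at 20 µM; growth read once vehicle control cultures reached saturation at 30 °C; 1 = growth at the plate median or of vehicle wells; lower values mean less growth of the strain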
Conditions: S. cerevisiae deletion strains, growth OD

Measured: normalized growth

COc1cc2c(cc1O)CC1c3c(cc(O)c(OC)c3-2)CCN1C (centres undefined)
inactive: locus YAL021C, strain ccr4, stronger effect = lower value 1.02 | locus YAL026C, strain drs2, stronger effect = lower value 1.03 | locus YAL030W, strain snc1, stronger effect = lower value 1.01 | locus YBL061C, strain skt5, stronger effect = lower value 1.02 | locus YBR009C, strain hhf1, stronger effect = lower value 1.03 | locus YBR021W, strain FUR4, stronger effect = lower value 0.993 | locus YBR023C, strain chs3, stronger effect = lower value 1.02 | locus YBR171W, strain sec66, stronger effect = lower value 1.01 | locus YBR229C, strain ROT2, stronger effect = lower value 0.999 | locus YBR231C, strain swc5, stronger effect = lower value 1.01 | locus YBR279W, strain paf1, stronger effect = lower value 1.01 | locus YCL011C, strain gbp2, stronger effect = lower value 1.02 | locus YCL016C, strain dcc1, stronger effect = lower value 1 | locus YCL029C, strain bik1, stronger effect = lower value 0.994 | locus YCL061C, strain MRC1, stronger effect = lower value 1.01 | locus YCL069W, strain vba3, stronger effect = lower value 1.01 | locus YCR088W, strain abp1, stronger effect = lower value 1.01 | locus YDL005C, strain med2, stronger effect = lower value 1.03 | locus YDL035C, strain GPR1, stronger effect = lower value 1 | locus YDL040C, strain nat1, stronger effect = lower value 1.01 | locus YDL074C, strain BRE1, stronger effect = lower value 1 | locus YDL101C, strain DUN1, stronger effect = lower value 0.996 | locus YDL185W, strain tfp1, stronger effect = lower value 0.991 | locus YDL192W, strain arf1, stronger effect = lower value 0.996 | locus YDR001C, strain nth1, stronger effect = lower value 1.01 | locus YDR069C, strain doa4, stronger effect = lower value 1.04 | locus YDR101C, strain arx1, stronger effect = lower value 0.98 | locus YDR137W, strain rgp1, stronger effect = lower value 1.04 | locus YDR159W, strain sac3, stronger effect = lower value 1.04 | locus YDR162C, strain NBP2, stronger effect = lower value 1 | locus YDR195W, strain ref2 0.999 | locus YDR297W, strain sur2, stronger effect = lower value 1.01 | locus YDR318W, strain mcm21, stronger effect = lower value 1 | locus YDR334W, strain swr1, stronger effect = lower value 1.01 | locus YDR335W, strain msn5, stronger effect = lower value 1.01 | locus YDR388W, stronger effect = lower value 0.996 | locus YDR392W, strain spt3, stronger effect = lower value 0.95 | locus YDR502C, strain sam2, stronger effect = lower value 0.993 | locus YEL003W, strain gim4, stronger effect = lower value 1.02 | locus YEL037C, strain rad23, stronger effect = lower value 1.01 | locus YEL061C, strain CIN8 (second series), stronger effect = lower value 1.01 | locus YEL061C, strain CIN8, stronger effect = lower value 0.998 | locus YER015W, strain faa2, stronger effect = lower value 1.01 | locus YER016W, strain bim1, stronger effect = lower value 1.02 | locus YER110C, stronger effect = lower value 0.997 | locus YER111C, strain swi4, stronger effect = lower value 1.01 | locus YER155C, strain BEM2 (second series), stronger effect = lower value 1.03 | locus YER155C, strain BEM2, stronger effect = lower value 1 | locus YER167W, strain BCK2, stronger effect = lower value 1 | locus YFR010W, strain ubp6, stronger effect = lower value 1.02 | locus YGL078C, strain dbp3, stronger effect = lower value 0.997 | locus YGL086W, strain mad1, stronger effect = lower value 0.978 | locus YGL167C, strain pmr1, stronger effect = lower value 1 | locus YGL173C, strain kem1, stronger effect = lower value 1.02 | locus YGL227W, strain vid30, stronger effect = lower value 1.02 | locus YGL240W, strain doc1, stronger effect = lower value 1.01 | locus YGL248W, strain PDE1, stronger effect = lower value 1.01 | locus YGL253W, strain hxk2, stronger effect = lower value 1 | locus YGR135W, strain pre9, stronger effect = lower value 0.986 | locus YGR252W, strain gcn5, stronger effect = lower value 0.917 | locus YHR013C, strain ard1, stronger effect = lower value 1 | locus YHR027C, strain rpn1, stronger effect = lower value 1.02 | locus YHR030C, strain SLT2, stronger effect = lower value 1.01 and 0.986 | locus YHR079C, strain IRE1 (second series), stronger effect = lower value 0.993 | locus YHR079C, strain IRE1, stronger effect = lower value 1.01 | locus YHR094C, strain hxt1, stronger effect = lower value 1 | locus YHR129C, strain ARP1, stronger effect = lower value 0.994 | locus YHR142W, strain chs7, stronger effect = lower value 0.996 | locus YHR200W, strain rpn10, stronger effect = lower value 0.988 | locus YIL066C, strain RNR3, stronger effect = lower value 1.01 | locus YIL073C, strain SPO22, stronger effect = lower value 1.03 | locus YIL125W, strain kgd1, stronger effect = lower value 0.986 | locus YIR030C, strain dcg1, stronger effect = lower value 0.992 | locus YJL092W, strain hpr5, stronger effect = lower value 1.01 | locus YJL095W, strain BCK1 (second series), stronger effect = lower value 0.988 | locus YJL095W, strain BCK1, stronger effect = lower value 1.01 and 0.996 | locus YJL115W, strain asf1, stronger effect = lower value 1.02 | locus YJL129C, strain trk1, stronger effect = lower value 1.02 | locus YJL134W, strain LCB3, stronger effect = lower value 1.01 | locus YJL154C, strain vps35, stronger effect = lower value 1.01 | locus YJL164C, strain tpk1, stronger effect = lower value 1.01 | locus YJL166W, strain qcr8, stronger effect = lower value 1.01 | locus YJL168C, strain set2, stronger effect = lower value 0.988 | locus YJL187C, strain SWE1 (second series), stronger effect = lower value 0.998 | locus YJL187C, strain SWE1, stronger effect = lower value 1 | locus YJR043C, strain POL32, stronger effect = lower value 0.987 | locus YJR066W, strain TOR1, stronger effect = lower value 0.946 | locus YJR075W, strain HOC1, stronger effect = lower value 1.01 | locus YKL009W, strain mrt4, stronger effect = lower value 1 | locus YKL068W, stronger effect = lower value 1.01 | locus YKL085W, strain MDH1 (second series), stronger effect = lower value 0.994 | locus YKL085W, strain MDH1, stronger effect = lower value 0.994 | locus YKL160W, strain elf1, stronger effect = lower value 1.01 | locus YKR001C, strain vps1, stronger effect = lower value 1.01 | locus YKR026C, strain gcn3, stronger effect = lower value 0.983 | locus YKR091W, strain srl3, stronger effect = lower value 1.01 | locus YLL001W, strain dnm1, stronger effect = lower value 1 | locus YLL026W, stronger effect = lower value 1.02 | locus YLL041C, strain sdh2, stronger effect = lower value 1.01 | locus YLR027C, strain aat2, stronger effect = lower value 1.01 | locus YLR039C, strain RIC1, stronger effect = lower value 1.01 | locus YLR058C, strain SHM2, stronger effect = lower value 1.01 | locus YLR102C, strain apc9, stronger effect = lower value 0.998 | locus YLR113W, strain HOG1, stronger effect = lower value 0.994 | locus YLR221C, strain rsa3, stronger effect = lower value 1.01 | locus YLR258W, strain gsy2, stronger effect = lower value 1.02 | locus YLR262C, strain YPT6 (second series), stronger effect = lower value 1.03 | locus YLR262C, strain YPT6, stronger effect = lower value 1.01 | locus YLR268W, strain sec22, stronger effect = lower value 0.976 | locus YLR320W, strain mms22, stronger effect = lower value 1.02 | locus YLR330W, strain CHS5, stronger effect = lower value 1.01 | locus YLR342W, strain FKS1 (second series), stronger effect = lower value 0.998 | locus YLR342W, strain FKS1, stronger effect = lower value 1 | locus YLR357W, strain rsc2, stronger effect = lower value 1.04 | locus YLR370C, strain arc18, stronger effect = lower value 1.03 | locus YLR371W, strain rom2, stronger effect = lower value 0.996 | locus YLR384C, strain iki3, stronger effect = lower value 1.02 | locus YLR418C, strain cdc73, stronger effect = lower value 0.98 | locus YML016C, strain PPZ1, stronger effect = lower value 1 | locus YML032C, strain rad52, stronger effect = lower value 1 | locus YML120C, strain ndi1, stronger effect = lower value 1.01 | locus YML124C, strain tub3, stronger effect = lower value 0.992 | locus YMR058W, strain fet3, stronger effect = lower value 1.01 | locus YMR078C, strain ctf18, stronger effect = lower value 1 | locus YMR125W, strain sto1, stronger effect = lower value 1.03 | locus YMR129W, stronger effect = lower value 1.03 | locus YMR205C, strain PFK2, stronger effect = lower value 1.05 | locus YMR223W, strain ubp8, stronger effect = lower value 0.986 | locus YMR231W, strain pep5, stronger effect = lower value 1.01 | locus YMR263W, strain SAP30, stronger effect = lower value 1 | locus YMR307W, strain GAS1, stronger effect = lower value 0.997 | locus YNL067W, strain RPL9B, stronger effect = lower value 0.998 | locus YNL071W, strain lat1, stronger effect = lower value 1.02 | locus YNL183C, strain NPR1, stronger effect = lower value 0.951 | locus YNL209W, strain ssb2, stronger effect = lower value 1.01 | locus YNL233W, strain BNI4, stronger effect = lower value 0.992 | locus YNL248C, strain rpa49, stronger effect = lower value 1 | locus YNL250W, strain rad50, stronger effect = lower value 1 | locus YNL271C, strain bni1, stronger effect = lower value 0.992 | locus YNL298W, strain CLA4, stronger effect = lower value 0.995 | locus YNL307C, strain MCK1, stronger effect = lower value 0.994 | locus YNL322C, strain KRE1 (second series), stronger effect = lower value 1.01 | locus YNL322C, strain KRE1, stronger effect = lower value 1 | locus YNR049C, strain mso1, stronger effect = lower value 1.01 | locus YNR052C, strain pop2, stronger effect = lower value 1.01 | locus YOL012C, strain htz1 0.764 | locus YOL147C, strain pex11, stronger effect = lower value 0.998 | locus YOR001W, strain rrp6, stronger effect = lower value 1.01 | locus YOR061W, strain CKA2, stronger effect = lower value 1.01 | locus YOR069W, strain VPS5, stronger effect = lower value 1 | locus YOR070C, strain gyp1, stronger effect = lower value 1.02 | locus YOR080W, strain dia2, stronger effect = lower value 1.01 | locus YOR083W, strain WHI5, stronger effect = lower value 0.997 | locus YOR106W, strain vam3, stronger effect = lower value 1.03 | locus YOR136W, strain idh2, stronger effect = lower value 0.99 | locus YOR144C, strain elg1, stronger effect = lower value 0.993 | locus YOR184W, strain ser1, stronger effect = lower value 0.992 | locus YOR231W, strain MKK1, stronger effect = lower value 1 | locus YOR265W, strain rbl2, stronger effect = lower value 1 | locus YOR270C, strain vph1, stronger effect = lower value 1.06 | locus YOR290C, strain snf2, stronger effect = lower value 0.999 | locus YOR316C, strain cot1, stronger effect = lower value 1 | locus YPL051W, strain arl3, stronger effect = lower value 0.994 | locus YPL055C, strain LGE1, stronger effect = lower value 0.988 | locus YPL078C, strain atp4, stronger effect = lower value 1.01 | locus YPL106C, strain sse1, stronger effect = lower value 1.04 | locus YPL240C, strain hsp82, stronger effect = lower value 1.01 | locus YPL241C, strain CIN2, stronger effect = lower value 1 | locus YPL256C, strain CLN2, stronger effect = lower value 0.961 | locus YPR119W, strain clb2, stronger effect = lower value 0.998 | locus YPR141C, strain kar3, stronger effect = lower value 0.985 | locus YPR163C, strain tif3, stronger effect = lower value 0.996 | locus YPR167C, strain met16, stronger effect = lower value 1 | strain wtn01, stronger effect = lower value 0.97
